Experimental data reported in PubChem BioAssay.
Values without a mark were called inactive. No rule for the calls is given here.

biological target: Pantothenate synthetase (Mycobacterium tuberculosis (strain ATCC 25618 / H37Rv)) (UniProt P9WIL5); assay: Coupled enzyme confirmation of inhibitors against recombinant Mtb PanC (AID 375); settings: coupled enzyme assay; at 10 µM, active compounds read high;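 also: 0% = full reaction with vehicle and 100% = no enzyme background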
Sequence (P9WIL5 whole entry, looked up): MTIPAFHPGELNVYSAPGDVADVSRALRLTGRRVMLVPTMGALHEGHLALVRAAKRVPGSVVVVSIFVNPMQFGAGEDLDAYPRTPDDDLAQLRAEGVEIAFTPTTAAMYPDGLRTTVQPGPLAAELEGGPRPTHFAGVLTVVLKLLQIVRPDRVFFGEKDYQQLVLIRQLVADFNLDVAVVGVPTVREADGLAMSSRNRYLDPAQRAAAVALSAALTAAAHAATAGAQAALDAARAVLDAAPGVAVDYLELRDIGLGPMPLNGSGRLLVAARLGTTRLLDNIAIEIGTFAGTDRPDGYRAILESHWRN

Row | SMILES | inhibition
1 | O=C(CSc1n[nH]c(=O)[nH]c1=O)c1ccccc1 | 0%
2 | O=C(OCCN=C1NS(=O)(=O)c2ccccc21)C1CC(=O)N(c2ccc(Cl)cc2)C1 (stereo unspecified) | 0%
3 | N#C/C(C(=O)c1ccccc1)=C1/CCCN1 | 3%
4 | Cc1c(C(=O)NCc2ccccc2)oc2c1C(=O)CCC2 | 0%
5 | Nc1c(Sc2ccccc2)c(=O)[nH]c(=O)n1Cc1ccccc1 | 0%
6 | Cc1cc(C)n2nc(SCc3cc(=O)n4ccccc4n3)nc2n1 | 0%
7 | CCOc1ccccc1NC(=O)CSc1nnc2c(CC)c(C)nc(N)n12 | 0%
8 | Cc1cccc(N2CCN(C(=O)c3cc4c(=O)[nH]c5ccccc5c4n3C)CC2)c1C | 7%
9 | Cc1cccc(C)c1NC(=O)CS(=O)CC(=O)NC1CCCc2ccccc21 (stereo unspecified) | 12%
10 | Cc1cc(Nc2ccccc2N2CCOCC2)n2ncnc2n1 | 0%
11 | CSc1ccccc1NC(=O)CN(c1ccccc1)S(=O)(=O)N(C)C | 3%
12 | CCOC(=O)c1ccc(COC(=O)CCc2nc3ccccc3[nH]c2=O)o1 | 0%
13 | COc1cc2c(cc1OC)C(C)N(C(=O)c1cc3n(n1)C(C(F)(F)F)CC(c1ccco1)N3)CC2 (stereo unspecified) | 6%
14 | c1ccc2c(c1)c1c3n2CCNC3CCC1 (stereo unspecified) | 0%
15 | CN(C(=O)COC(=O)C1CCN(S(=O)(=O)c2cccs2)CC1)C1CCS(=O)(=O)C1 (stereo unspecified) | 7%
16 | CCOC(=O)C1CCN(C(=O)COc2ccc(S(=O)(=O)NC(C)C)cc2Cl)CC1 | 0%
